In the library only some 5.9% were active in any assay of this set; here they are far more common.
RORg inh: inhibitors of mouse ROR gamma transcriptional activity; Drosophila S2 Gal4-RORgamma UAS-luciferase reporter, 20 h; Potency, µM (top dose mostly 53.6 µM), for inactives: at the top dose activity change, negative = inhibition, hits mostly inhibitors; actives 5.4% (n = 310,000); note: % is set by controls: 0 for no effect and ±100 for the full control effect; nearly all actives have a fitted effect of over 60% in size
Target sequence (P51450 whole entry, looked up, the tested form may be a part): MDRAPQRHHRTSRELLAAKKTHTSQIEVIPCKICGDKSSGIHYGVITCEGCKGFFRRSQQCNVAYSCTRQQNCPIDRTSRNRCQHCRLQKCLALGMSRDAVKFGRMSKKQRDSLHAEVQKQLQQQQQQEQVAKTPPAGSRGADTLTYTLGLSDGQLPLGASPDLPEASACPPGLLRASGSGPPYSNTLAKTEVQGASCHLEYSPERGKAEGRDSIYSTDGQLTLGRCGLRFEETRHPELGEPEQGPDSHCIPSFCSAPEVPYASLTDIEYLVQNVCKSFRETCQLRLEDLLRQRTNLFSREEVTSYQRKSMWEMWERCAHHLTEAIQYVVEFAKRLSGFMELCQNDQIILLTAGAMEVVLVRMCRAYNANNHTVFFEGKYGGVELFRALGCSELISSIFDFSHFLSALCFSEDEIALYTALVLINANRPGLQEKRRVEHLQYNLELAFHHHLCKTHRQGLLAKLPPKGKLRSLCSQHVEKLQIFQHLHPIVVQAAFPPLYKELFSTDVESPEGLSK
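In this cell-based reporter format, copper sulfate (700 uM final) drives Gal4–ROR gamma fusion expression from a metallothionein promoter in Drosophila Schneider cells; compounds preincubated 1 hr, reporter read after 20 hr at ambient temperature.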
GLP-1R agonist: activates the human GLP-1 receptor | P43220 | HEK293 GLP-1R CRE-luciferase, luminescence, 4-6 h; cells express a hypersensitive GLP-1R form | Potency, µM (series often up to 45.6 µM), for the others: at the highest dose activation, actives largely listed as activators | actives 0.007% (n = 380,000); note: % of control where 0% means no effect
Gal4-VP16 FLuc: Gal4-VP16 reporter inhibition counter-screen. Potency, µM (doses to about 53.6 µM), for the others: at the highest dose activity, negative = inhibition, actives largely listed as inhibitors. Drosophila S2 Gal4-VP16 UAS-luciferase, luminescence, 20 h. actives 3.5% (n = 310,000);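 note: Gal4-VP16 expression switched on by copper sulfate through the metallothionein promoter; % is set by controls: 0 for no effect and ±100 for the full control effect; nearly all actives have a fitted effect of over 50% in size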
GLP1R inv ag: acts as inverse agonist at human GLP-1 receptor | P43220 | HEK293 GLP-1R CRE-luciferase, luminescence, 24 h; GLP-1R form is constitutively active | actives 1.6% (n = 410,000) | Potency, µM (doses to about 38.3 µM), for inactives: at the top dose activity change, negative = inhibition, hits mostly inhibitors; note: % is set by controls: 0 for no effect and ±100 for the full control effect; nearly all actives have a fitted effect of over 55% in size
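Stable HEK293 clone (constitutively active GLP-1R + cAMP-response luciferase); 200 cells/uL plated, 12 h pre-culture, compound 24 hr, 37 deg C/5% CO2; detection reagent 12 min RT; luminescence.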
HEK293 tox: cytotoxicity in counter-screen for GLP-1R inverse agonists | Potency, µM (doses to about 38.3 µM), for the others: at the top dose activity change, negative = inhibition, actives largely listed as inhibitors | actives 0.13% (n = 410,000) | HEK293 cAMP-luciferase reporter cells, luminescence, 24 h;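 note: loss of luciferase light is scored as toxicity; % is set by controls: 0 for no effect and ±100 for the full control effect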
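Compound-treated cells are incubated 24 hr at 37 deg C under 5% CO2 after a 12 hour attachment period, then luciferase detection reagent is added and luminescence is measured following 12 min at room temperature; lowered signal indicates toxicity.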
* hit, by the source's call; ? = inconclusive; · = no result given; [ ] = remark or other dose. Calls come from the whole dose curve; as a rule, active = well fitted curve in the direction sought with a large enough effect; inconclusive = small, poorly fitted or top-dose-only effect, or another doubt; inactive = no such curve, though single readings can be large; an effect the other way counts as inactive or inconclusive. Potency is the fitted concentration of half-maximal effect.

SMILES	RORg inh	GLP-1R agonist	Gal4-VP16 FLuc	GLP1R inv ag	HEK293 tox
Cc1ccc(C)c(CN2CCC(CNC(=O)Nc3ccc(Br)cc3F)CC2)c1	-2.3%	10.3%	-12.3%	7.08µM*	?
CCCN1CCC(NC(=O)c2cccc(Oc3ccccc3)c2)CC1	-12.3%	5.6%	4.6%	?	?
CCCCCC[C@H]1C(=O)O[C@H](C)[C@H](NC(=O)c2cccc(NC=O)c2O)C(=O)O[C@@H](C)[C@H]1OC(=O)CC(C)C	?	·	-94.3%[17 µM]	·	·
Cc1cc(C)cc(OP(=O)(Oc2cc(C)cc(C)c2)Oc2cc(C)cc(C)c2)c1	-4.4%	·	4.2%	·	·
CCOP(=O)(Nc1ccc2c(c1)C(=NNC(N)=S)c1ccccc1-2)OCC	·	-2.1%	·	?	12.6µM*
CSc1ccccc1C(=O)C1CCCN(Cc2cccc(C)n2)C1 (stereo unspecified)	4.47µM*	3.9%	20µM*	11.2µM*	?
COC(=O)C1(C)C=C2C(=C(C)C(=O)C2C)CN1 (stereo unspecified)	-8.7%	·	-7.1%	·	·
CC(C)NS(=O)(=O)c1ccc(OCC(=O)N2CCN(Cc3ccccc3)CC2)c(Cl)c1	?	1.2%	20µM*	?	-12.4%
Oc1ccccc1N=Nc1ccccc1O	1.41µM*	-3.8%	-23.8%	?	?
N[C@@]1(C(=O)O)CC[C@H](C(=O)O)C1	?	·	-9.0%	·	·
COc1ccc(/C=C/c2cc(O)cc(O)c2)cc1	1.41µM*	·	3.55µM*	·	·
C/C1=C/C(=O)O[C@@H]2C[C@@H](CC[C@H](C)/C=C\CC1)O[C@@](O)(C1CSC(=O)N1)C2 (stereo partly specified)	-9.4%	·	5.9%	·	·
COc1ccc(CN2CCCC(C(=O)c3ccccc3SC)C2)cc1O (stereo unspecified)	-1.5%	2.4%	8.5%	?	-18.7%
CCCOc1ccc2[nH]cc(C3=CCNCC3)c2n1	-3.6%	·	-3.2%	·	·
O=S(=O)(c1ccc(Cl)cc1)c1cc(Cl)c(Cl)cc1Cl	-0.7%	·	-1.5%	·	·
O=C(CNC(=O)OCc1ccccc1)Nc1ccc(Br)cc1C(=O)c1ccccc1Cl	?	0.0%	-18.1%	?	-22.4%
CC[C@H](C)[C@H](NC(=O)CN)C(=O)N[C@@H](CC(C)C)C(=O)NCC(=O)N[C@@H](Cc1ccccc1)C(=O)N[C@H](C(=O)N[C@@H](Cc1ccccc1)C(=O)N[C@H](C(=O)N[C@@H](CC(C)C)C(=O)O)[C@@H](C)O)C(C)C	20.9%	·	-3.2%	·	·
COC(=O)C1=C(c2cc3ccccc3o2)C[C@@H]2CC[C@H]1N2C(=O)NCc1ccc(F)cc1	·	2.7%	·	11.2µM*	-2.2%
Cc1ccc2c(c1)c(C1=c3ccccc3=NC1=O)c(O)n2C	7.08µM*	-1.6%	3.55µM*	-3.9%	-7.0%
CC1CCCC(C)N1c1nnc(NC(=O)Cn2c(=O)oc3ccccc32)s1 (stereo unspecified)	?	-3.4%	14.1µM*	-24.8%	-9.4%
N#CC(C#N)=NNc1ccc(OC(F)(F)F)cc1	1µM*	·	0.355µM*	·	·
CCN(N=O)C(N)=O	17.0%	·	4.5%	·	·
C=CCOCC1CO1 (stereo unspecified)	18.2%	·	-3.6%	·	·
C/C=C(\C)C(=O)OC1C(C)=C2C(C1OC(=O)CCCCC)C(C)(OC(C)=O)CC(OC(=O)CCC)C1(O)C2OC(=O)C1(C)O (stereo unspecified)	?	·	17.8µM*	·	·
CC1CC(C)C(=O)[C@H](C(O)CC2CC(=O)NC(=O)C2)C1 (stereo partly specified)	0.316µM*	·	2.3%	·	·
SMILES	RORg inh	GLP-1R agonist	Gal4-VP16 FLuc	GLP1R inv ag	HEK293 tox
COC(=O)C1=C(c2cc3ccccc3s2)C[C@@H]2CC[C@H]1N2C(=O)NC1CC1	·	-5.3%	·	-30.4%	-6.8%
Nc1ccccc1-c1ccccc1	32.3%	·	4.5%	·	·
CN(C)S(=O)(=O)c1cccc(-c2nn(-c3ccccc3)cc2/C=C2\SC(=S)NC2=O)c1	12.6µM*	5.5%	?	?	?
C[N+](C)(C)CCCl	-7.7%	·	4.3%	·	·
C=C(C)[C@@]12OC3(c4ccccc4)O[C@@H]1C1[C@@H]4O[C@]4(CO)[C@@H](O)[C@]4(O)C(=O)C(C)=C[C@H]4[C@@]1(O3)[C@H](C)[C@H]2OC(=O)/C=C/C=C/c1ccccc1 (stereo partly specified)	·	-2.3%	·	2.82µM*	-25.5%
CNC(=O)Oc1ccc(-c2cn3cc(Cl)ccc3n2)cc1	6.31µM*	-1.1%	?	-26.7%	4.2%
CC(C(=O)c1cn(C)c2ccccc12)c1ccccc1 (stereo unspecified)	9.0%	3.5%	-1.0%	?	5.2%
CCCCn1cc[n+](C)c1	?	·	-7.2%	·	·
ClC=CCl	5.3%	·	-9.1%	·	·
CCN1C[C@]2(C)CC[C@H](O)[C@@]34C5C[C@@H]6[C@@H](OC)C[C@@](O)(C5[C@H]6O)[C@@H](CC23)[C@@H]14 (stereo partly specified)	1.1%	·	-9.7%	·	·
CN(Cc1ccccc1)Cc1ccccc1OC(=O)N(C)C	1.41µM*	8.4%	-0.9%	-5.5%	-3.7%
NS(=O)(=O)c1ccc(Sc2nc3ccccc3s2)c([N+](=O)[O-])c1	-32.5%	4.1%	10µM*	?	?
COc1ccc(OC)c(N2C(=O)NC(=O)/C(=C\c3ccc([N+](=O)[O-])s3)C2=O)c1	6.31µM*	18.9%	?	5.5%	-23.3%
O=C(N/N=C1/CN2CCC1CC2)c1cc2ccccc2cc1O	3.55µM*	-17.2%	12.6µM*	0.0%	21.2%
O=[N+]([O-])C(Br)(CO)CO	-40.1%[10 µM]	-3.8%	?	·	·
O=C(N/N=C/c1cc(Br)c(Br)s1)c1ccncc1	0.562µM*	-1.7%	1µM*	4.2%[0.307 µM]	-1.2%[0.307 µM]
C=C/C=C/CC1=C(C)[C@@H](OC(=O)[C@@H]2[C@@H](/C=C(\C)C(=O)OC)C2(C)C)CC1=O (tested in a mixture with another compound)	·	-3.0%	·	·	·
Cc1ccc(C)c(NC(=O)C(Sc2nc3ccc(C)cc3[nH]2)c2ccccc2)c1 (stereo unspecified)	?	0.6%	?	3.16µM*	?
COC(=O)C[C@@](O)(CCC(C)(C)O)C(=O)O[C@@H]1C(OC)=C[C@]23CCCN2CCc2cc4c(cc2[C@@H]13)OCO4	0.0891µM*	·	0.112µM*	·	·
C[C@H](CCC(=O)O)C[C@H](C)C[C@H](C)C(=O)/C=C(\O)[C@H](C)C[C@H](C)C/C=C/[C@@H](C)[C@@H](O)[C@@H](C)[C@@H](O)C[C@@H]1CC[C@@](C)([C@H]2CC[C@@](C)([C@@H](C)O)O2)O1	-2.3%	·	-7.4%	·	·
COC1C(O)C(C)O[C@H](OC2CC[C@@]3(C=O)C4CC[C@]5(C)C(C6=CC(=O)OC6)CC[C@@]5(O)C4CC[C@@H]3C2)C1O (stereo partly specified)	12.5%	·	-2.0%	·	·
COC(=O)c1ccccc1N	8.7%	·	-7.7%	·	·
C[C@H]1O[C@@H](O[C@H]2[C@@H](O)C[C@H](O[C@H]3[C@@H](O)C[C@H](O[C@H]4CC[C@@]5(C)[C@H](CC[C@@H]6[C@@H]5CC[C@]5(C)[C@@H](C7=CC(=O)OC7)CC[C@]65O)C4)O[C@@H]3C)O[C@@H]2C)C[C@H](O)[C@@H]1O	1.58µM*	-18.8%	-12.4%	-83.1%	-41.2%

Assay outcomes from PubChem.
